Compounds with a hit are over-represented: about 6.8% of the library has one in this group of screens.
C diff HTS: inhibitors of Clostridium difficile growth. Clostridium difficile clinical isolate growth, OD600, 24 h; active compounds read low. growth activity, negative = inhibition, % at 16 µg/mL (by protocol). 86,000 tested, 0.25% active. AID 1259249;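 active means mean growth activity at or below -80% and every replicate also at or below -80%; inconclusive means mean at or below -80% but some replicate above -80%; inactive means mean growth activity above -80%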;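 further: 0% = DMSO wells and -100% = levofloxacin 16 µg/mL wells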
T cruzi growth-1: inhibitors of T. cruzi proliferation; AID 624255; T. cruzi beta-gal in NIH3T3, GalScreen luminescence, 90 h; 77,000 tested, 5.9% active; inhibition, % at 8.34 µM;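 active means mean inhibition above about 93%, with at least 55% of replicates each passing it, limit read from the data, passing the limit was not always enough; inconclusive means only one of those two conditions holds; inactive means neither condition holds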
Pf Dd2 inh: inhibitors of Plasmodium falciparum Dd2 growth | 94,000 tested, 2.3% active | P. falciparum Dd2 growth, SYBR Green, 72 h; active compounds read low | activity change, % at 10 µM; in the data active means activity change below about -80%; inconclusive means no clear call, values can overlap the other calls
T cruzi growth-2: inhibitors of T. cruzi proliferation; T. cruzi beta-gal in NIH3T3, GalScreen luminescence, 90 h; shares compounds with T cruzi growth-1; inhibition, % at 8.35 µM; 5,600 tested, 72% active;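 active means mean replicate inhibition above about 95% and at least 55% of replicates individually reaching it, limit read from the data; inconclusive means only one of the two criteria is met; inactive means neither criterion is met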
T cruzi growth-3: inhibitors of T. cruzi proliferation; shares compounds with T cruzi growth-1; T. cruzi beta-gal in NIH3T3, GalScreen luminescence, 90 h; inhibition, % at 2.09 µM; 5,600 tested, 21% active; AID 651740;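 active means mean inhibition above about 95%, with at least 55% of replicates also reaching it, limit read from the data; inconclusive means meets just one of the two conditions; inactive means meets neither condition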;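 further: plate controls were neutral control median for no effect and positive control median for full effect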
NIH3T3 tox: NIH/3T3 (mouse) viability loss; shares compounds with T cruzi growth-1; NIH/3T3 viability, CellTiter-Glo ATP luminescence, 90 h; cytotoxicity (signal decrease), % at 8.35 µM; 5,600 tested, 14% active; AID 651742;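 active means mean signal decrease across replicates above about 35% based on untreated-well scatter, with enough replicates individually passing, limit read from the data; inconclusive means no rule stated though some were filed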;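 further: 0% = median of neutral control wells and 100% = median of positive control wells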
NIH3T3 tox 2: NIH/3T3 (mouse) viability loss | shares compounds with T cruzi growth-1 | NIH/3T3 viability, CellTiter-Glo ATP luminescence, 90 h | inhibition, % at 24.9 µM | 5,600 tested, 56% active | AID 651744;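 active means mean loss of cell viability signal at or above a set limit, and enough replicates individually reaching it; inconclusive means meets only the mean limit or only the replicate share; inactive means meets neither condition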;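 further: 0% = median of neutral control wells and 100% = median of positive control wells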
* marks the source's active call; other numbers are inactive results; ! = not active in a repeat.

Screening CC(C)CC#Cc1ccc2c(c1)O[C@H](CN(C)C(=O)Nc1ccccc1F)[C@@H](C)CN([C@@H](C)CO)S2(=O)=O returned C diff HTS 0.9, T cruzi growth-1 84.0 and Pf Dd2 inh -72.4.
For C[C@@H]1CN([C@@H](C)CO)C(=O)c2cc(NS(=O)(=O)c3ccc(Cl)cc3)ccc2O[C@@H](C)CCCCO[C@H]1CN(C)S(=O)(=O)c1ccccc1 the results were C diff HTS -4.2, T cruzi growth-1 119.7*, Pf Dd2 inh -22.3, T cruzi growth-2 108.4*, T cruzi growth-3 52.8, NIH3T3 tox 11.2 and NIH3T3 tox 2 4.3.
O=C(C[C@H]1CC[C@H]2[C@@H](COC[C@@H](O)CN2CCC(F)(F)F)O1)NCC1CCCCC1 was read as C diff HTS 2.3, T cruzi growth-1 73.6 and Pf Dd2 inh 3.1.
For C[C@@H]1CN([C@@H](C)CO)C(=O)c2cc(NC(=O)Nc3ccccc3)ccc2O[C@@H](C)CCCCO[C@@H]1CN(C)S(=O)(=O)c1ccccc1 the results were T cruzi growth-1 -16.1 and Pf Dd2 inh -67.5.
For Cc1noc(C)c1S(=O)(=O)N(C)C[C@@H]1OCCCC[C@H](C)Oc2ccc(NS(=O)(=O)c3ccccc3)cc2C(=O)N([C@H](C)CO)C[C@H]1C the results were C diff HTS -13.7 and Pf Dd2 inh -18.3.
CC(C)NC(=O)N1CCCCN2[C@H](CO)[C@H](c3ccc(C#Cc4ccccc4F)cc3)[C@@H]2C1 was read as C diff HTS -17.2, T cruzi growth-1 95.7*, Pf Dd2 inh 6.3, T cruzi growth-2 109.6*, T cruzi growth-3 62.0, NIH3T3 tox 41.6* and NIH3T3 tox 2 77.1*.
CCC(=O)N(C)C[C@H]1Oc2cc(C#CCC3CCCC3)ccc2S(=O)(=O)N([C@@H](C)CO)C[C@H]1C was read as C diff HTS 6.4, T cruzi growth-1 119.3*, Pf Dd2 inh -46.4, T cruzi growth-2 98.3*, T cruzi growth-3 89.0, NIH3T3 tox 27.3 and NIH3T3 tox 2 104.9*.
`COCC(=O)N1C[C@@H](C)[C@H](OC)CN(C)C(=O)c2cc(NC(=O)Nc3cccc(F)c3)ccc2OC[C@@H]1C` gave T cruzi growth-1 11.9 and Pf Dd2 inh -19.6.
Screening CCCN(C)C[C@H]1Oc2cc(C#Cc3ccccc3F)ccc2S(=O)(=O)N([C@H](C)CO)C[C@@H]1C returned C diff HTS 12.3, T cruzi growth-1 86.7 and Pf Dd2 inh -22.9.
Screening OC[C@@H]1[C@@H](c2ccc(Br)cc2)[C@H]2CN(Cc3cncnc3)CCCCN12 returned C diff HTS 2.8, T cruzi growth-1 66.1 and Pf Dd2 inh 19.1.
CCC(=O)N1CCCCN2[C@@H](CO)[C@@H](c3ccc(C#Cc4cccnc4)cc3)[C@@H]2C1 was read as C diff HTS 0.0, T cruzi growth-1 111.0*, Pf Dd2 inh -24.0, T cruzi growth-2 102.0*, T cruzi growth-3 76.0, NIH3T3 tox 7.9 and NIH3T3 tox 2 7.6.
`O=C(Nc1ccc(F)cc1)N1CCCCN2[C@H](C1)[C@H](c1ccc(C#CC3CC3)cc1)[C@@H]2CO` gave C diff HTS 42.9, T cruzi growth-1 121.8*, Pf Dd2 inh -47.4, T cruzi growth-2 99.5*, T cruzi growth-3 34.3, NIH3T3 tox 26.2 and NIH3T3 tox 2 23.4.
For Cc1ccc(S(=O)(=O)Nc2ccc3c(c2)C(=O)N([C@@H](C)CO)C[C@@H](C)[C@H](CN(C)S(=O)(=O)c2ccc(F)cc2)OCCCC[C@@H](C)O3)cc1 the results were C diff HTS -1.4, T cruzi growth-1 102.8*, Pf Dd2 inh -21.7, T cruzi growth-2 105.9*, T cruzi growth-3 66.1, NIH3T3 tox -0.6 and NIH3T3 tox 2 6.4.
Screening C[C@@H]1CN([C@H](C)CO)C(=O)c2cc(NC(=O)Cc3ccccc3)ccc2O[C@@H](C)CCCCO[C@@H]1CN(C)C(=O)c1ccccc1 returned C diff HTS 3.7 and Pf Dd2 inh -6.0.
OC[C@H]1[C@H](c2ccc(-c3ccccc3F)cc2)[C@@H]2CN(Cc3cncnc3)CCCCN12 was read as C diff HTS -7.8, T cruzi growth-1 107.9*, Pf Dd2 inh -24.3, T cruzi growth-2 107.7*, T cruzi growth-3 86.9, NIH3T3 tox 4.1 and NIH3T3 tox 2 35.9*.

Source: PubChem
